Test results as given in article PMC5540273 (PLoS ONE, 2017).

Assays:
Conditions in all cases: concentration: 1 μM, replicates: in singlicate; n = 1
ERK1 = system: T1, ERK1
T1 construct: gene MAPK3

ERK2 = system: T2, ERK2
T2 construct: gene MAPK1

ERK3 = system: T3, ERK3
T3 construct: gene MAPK6

ERK4 = system: T4, ERK4
T4 construct: gene MAPK4

ERK5 = system: T5, ERK5
T5 construct: gene MAPK7

ERK8 = system: T6, ERK8
T6 construct: gene MAPK15

ERN1 = system: ERN1
FAK = system: T7, FAK
T7 construct: gene PTK2

FER = system: FER
FES = system: FES
FGFR1 = system: FGFR1
FGFR2 = system: FGFR2
FGFR3 = system: FGFR3
FGFR4 = system: FGFR4
FGR = system: FGR
FLT1 = system: FLT1
FLT3-autoinhibited = system: FLT3-autoinhibited
FLT3 = system: FLT3
FLT4 = system: FLT4
FRK = system: FRK
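Note: KINOMEscan kinase panel screen.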

| SMILES | %Inh (ERK1) [%] | %Inh (ERK2) [%] | %Inh (ERK3) [%] | %Inh (ERK4) [%] | %Inh (ERK5) [%] | %Inh (ERK8) [%] | %Inh (ERN1) [%] | %Inh (FAK) [%] | %Inh (FER) [%] | %Inh (FES) [%] | %Inh (FGFR1) [%] | %Inh (FGFR2) [%] | %Inh (FGFR3) [%] | %Inh (FGFR4) [%] | %Inh (FGR) [%] | %Inh (FLT1) [%] | %Inh (FLT3-autoinhibited) [%] | %Inh (FLT3) [%] | %Inh (FLT4) [%] | %Inh (FRK) [%] |
| --- | --- | --- | --- | --- | --- | --- | --- | --- | --- | --- | --- | --- | --- | --- | --- | --- | --- | --- | --- | --- |
| Cc1ccc(Nc2ccnc(Nc3ccc(C)c(F)c3)n2)cc1O.Cl [GW582868] | 0 | 0 | 0 | 0 | 26 | 43 | 0 | 0 | 1 | 0 | 1 | 0 | 12 | 5 | 85 | 46 | 0 | 59 | 72 | 92.9 |
| CC(C)c1nc(-c2cccc(NS(=O)(=O)c3c(F)cccc3F)c2)c(-c2ccnc(Nc3ccc(N4CCOCC4)nc3)n2)s1.Cl [GSK1723980] | 0 | 0 | 0 | 0 | 0 | 97.9 | 50 | 0 | 49 | 18 | 14 | 0 | 4 | 0 | 98.4 | 98.3 | 0 | 66 | 99.9 | 96.3 |
| Cl.O=C(Nc1ccc(Oc2ccc3[nH]c(NC(=O)c4ccco4)nc3c2)cc1)Nc1cc(C(F)(F)F)ccc1F [GW683134] | 0 | 0 | 0 | 14 | 0 | 82 | 0 | 0 | 0 | 0 | 40 | 77 | 36 | 12 | 24 | 98.5 | 25 | 99.4 | 99.9 | 77 |
| CCNC(=O)/C=C/c1n[nH]c2cc(Sc3ccccc3C(=O)NC)ccc12 | 8 | 43 | 13 | 15 | 3 | 28 | 15 | 0 | 4 | 24 | 79 | 74 | 68 | 14 | 71 | 99.9 | 26 | 31 | 99.5 | 31 |
| Cc1ccccc1CC(=O)N1CCc2cc(-c3cn(C)c4ncnc(N)c34)ccc21 [GSK2603346] | 0 | 0 | 0 | 0 | 0 | 30 | 1 | 0 | 17 | 0 | 0 | 14 | 8 | 0 | 22 | 59 | 0 | 51 | 29 | 2 |
| Nc1ncc(-c2ccc3nccc(-c4ccncc4)c3c2)cc1S(=O)(=O)N1CCCCC1 [GSK1693850] | 0 | 0 | 0 | 13 | 11 | 38 | 1 | 0 | 32 | 0 | 0 | 84 | 16 | 0 | 23 | 7 | 0 | 2 | 0 | 1 |
| Cn1cc(-c2cnc(N)c3c(-c4ccc5c(c4)CCN5C(=O)Cc4ccccc4)csc23)cn1 [GSK2593074] | 0 | 0 | 0 | 0 | 15 | 11 | 28 | 7 | 10 | 14 | 28 | 40 | 49 | 0 | 75 | 79 | 0 | 99 | 31 | 38 |
| Cl.Cl.NCC(NC(=O)c1cc(-c2cccnc2)c(-c2ccnc3[nH]ccc23)s1)c1ccccc1 (stereo not drawn) [GSK1323434] | 0 | 8 | 3 | 33 | 0 | 16 | 6 | 0 | 50 | 44 | 8 | 0 | 39 | 6 | 42 | 17 | 0 | 5 | 0 | 15 |
| Nc1cccc(-c2ccc3c(N)n[nH]c3c2)c1 [GSK2193613] | 0 | 0 | 11 | 14 | 0 | 15 | 4 | 16 | 11 | 16 | 74 | 0 | 0 | 0 | 23 | 14 | 0 | 14 | 0 | 0 |
